Results from PubChem BioAssay AID2284108 (EPA ToxCast).
Active and inactive are the calls of the source. The calls were made as follows: active = hit-call score of the fitted dose curve at least 0.9, where 1 is the maximum; inactive = score below 0.9.

Target: human Src Tyrosine Kinase, SRC (gene 6714) (UniProt P12931)
Experiment: ERF_FR_ENZ_hSRC: Eurofins (ERF) Enzymatic Radiometric [Km ATP] KinaseProfiler LeadHunter Assay for human Src Tyrosine Kinase
Procedure: ERF_FR_ENZ_hSRC is a biochemical, single-readout assay that uses extracted gene-proteins in a cell-free assay. Measurements were taken 0.16 hour after chemical dosing in a 96-well plate. See Src Human TK Kinase Enzymatic LANCE Assay [Km ATP], Cerep.ERF_FR_ENZ_hSRC is an assay component calculated from the ERF_FR_ENZ_hSRC assay. It is designed to measure enzyme activity using a type of enzyme reporter as detected by fluorescence intensity with LANCE technology.Data from the assay component ERF_FR_ENZ_hSRC was analyzed at the assay endpoint, ERF_FR_ENZ_hSRC, in the positive analysis fitting direction relative to DMSO as the negative control and baseline of activity. Using a type of enzyme reporter, loss-of-signal activity can be used to understand changes in enzymatic activity as they relate to gene SRC. To generalize the intended target to other relatable targets, this assay endpoint is annotated to the kinase intended target family, where the subfamily is non-receptor tyrosine kinase.
c-Src (h) is incubated with 8 mM MOPS pH 7.0, 0.2 mM EDTA, 250 uM […] (Cdc2 peptide), 10 mM MgAcetate and [gamma-33P]-ATP (specific activity and concentration as required). The reaction is initiated by the addition of the Mg/ATP mix. After incubation for 40 minutes at room temperature, the reaction is stopped by the addition of phosphoric acid to a concentration of 0.5%. […]

human Src Tyrosine Kinase, SRC (gene 6714), sequence (P12931 whole entry, looked up): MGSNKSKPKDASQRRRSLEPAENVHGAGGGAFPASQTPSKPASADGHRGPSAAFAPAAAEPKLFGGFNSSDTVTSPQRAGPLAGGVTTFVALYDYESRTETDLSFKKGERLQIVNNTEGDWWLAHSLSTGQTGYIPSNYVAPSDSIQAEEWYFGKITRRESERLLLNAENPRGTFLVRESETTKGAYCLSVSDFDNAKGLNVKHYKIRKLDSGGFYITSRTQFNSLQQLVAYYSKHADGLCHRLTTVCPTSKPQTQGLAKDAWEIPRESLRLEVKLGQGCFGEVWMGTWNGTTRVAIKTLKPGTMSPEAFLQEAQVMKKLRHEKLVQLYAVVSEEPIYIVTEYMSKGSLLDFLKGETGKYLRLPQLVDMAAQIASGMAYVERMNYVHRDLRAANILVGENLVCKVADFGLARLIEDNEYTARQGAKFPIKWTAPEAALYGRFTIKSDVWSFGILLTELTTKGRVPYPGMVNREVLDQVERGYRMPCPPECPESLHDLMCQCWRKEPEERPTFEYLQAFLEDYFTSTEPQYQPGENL

| Compound | outcome |
| --- | --- |
| O=C(/C=C/c1ccc(O)cc1)CC(=O)/C=C/c1ccc(O)cc1 | inactive |
